Data as given in the supplement of paper PMC6555819.

Tests used:
Assay in all cases: PBM binding z-score (relative to random genomic background probes); higher = stronger binding; sequences stand for … in GC…GCGATTGACAGCGTAGAATGAAGG
[1] = tested on: PPARg:RXRa DBDmut IVT, anti-RXR (DBD mutation: RXRa K156A/R161A, NR concentration 270 nM, RXRa partner concentration 90 nM)
Method in brief: (§1)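 On custom Agilent 4×180K arrays, double-stranded probes with 34-nt variable regions carried direct-repeat seeds, single-nucleotide variants, half-site ablations or random human genomic background. Ligand-free nuclear receptor dimers were applied for 1 h, and binding was read with antibodies against each partner (one per run). Binding z-scores come from regression-normalized fluorescence, with the random background probes as reference.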

[2] = tested on: PPARg:RXRa IVT, anti-PPARg (NR concentration 270 nM, RXRa partner concentration 90 nM)
Method in brief: as §1

[3] = tested on: PPARg DBDmut:RXRa IVT, anti-PPARg (DBD mutation: PPARg1 K132A/R137A, NR concentration 270 nM, RXRa partner concentration 90 nM)
Method in brief: as §1

[4] = tested on: PPARg DBDmut IVT, anti-PPARg (DBD mutation: PPARg1 K132A/R137A, NR concentration 270 nM)
Method in brief: as §1

[5] = tested on: PPARg homodimer (NR concentration 180 nM)
Method in brief: as §1

[6] = tested on: PXR:RXRa (NR concentration 270 nM, RXRa partner concentration 90 nM)
Method in brief: as §1

[7] = tested on: PXR homodimer (NR concentration 270 nM)
Method in brief: as §1

[8] = tested on: RARa:RXR (NR concentration 270 nM, RXRa partner concentration 90 nM)
Method in brief: as §1

[9] = tested on: RARa homodimer (NR concentration 270 nM)
Method in brief: as §1

[10] = tested on: RARb:RXRa (NR concentration 270 nM, RXRa partner concentration 90 nM)
Method in brief: as §1

Sequence	PBM binding z-score [1]	PBM binding z-score [2]	PBM binding z-score [3]	PBM binding z-score [4]	PBM binding z-score [5]	PBM binding z-score [6]	PBM binding z-score [7]	PBM binding z-score [8]	PBM binding z-score [9]	PBM binding z-score [10]
GGAACGTGGGCATTCGAGTTGATAGCATGGCGAT	-0.654	-0.803	-0.387	-0.8	-0.877	-0.129	-0.516	-0.333	-0.773	-0.433
CCTAGTTGGTCAGGAGGTCACACTCCGGATATGA	2.49	3.68	0.158	0.204	4.17	4.23	1.2	4.82	1.53	3.72
AGAATGAGGTTATACGTAGAACAGGGAAGAAAGT	4	1.9	1.52	1.09	1.26	1.09	0.773	1.36	-0.459	1.36
ATCGAAAGGTCGACGAGGTGAGCATACACCGTTT	0.211	2.48	1.06	0.825	1.88	2.91	0.446	3.9	0.74	3.9
CCGACTGGGGCAAAGGTTACCATCCTCAGTACGA	4.64	5.59	-0.502	-0.948	1.17	2.56	-0.625	4.05	-0.46	2.39
CAAACTAGGTCAACAGGTCAAAGTCCGCTTCCCG	8.61	8.71	4.74	3.76	4.14	4.32	1.23	5.98	3.05	4.81
CGTCCAAAGTCAGCAGGTCAGTGAAAGCGACGTG	0.261	0.191	-0.441	-1.08	0.985	0.594	-0.2	0.951	-0.229	2.05
ACTCTGAGGACAAAGGTCAGAGCTACGCCAGTGA	1.18	4.01	0.601	0.00649	3.26	3.74	0.395	5.19	0.924	4.47
GGAACGAGGGCAAGTTGATACCAGAGTTTGATGG	3.63	3.07	-0.214	-0.247	0.551	0.835	0.927	0.537	0.0477	2.45
CCTACTGGGCCAAGAAAGGTCATTGATTCAGTGA	3.49	3.92	-0.232	0.143	2.98	5.1	1.18	5.31	1.75	3.89
ATCTCTAGGTAAGACTCAGTTCAGTGAGGAACGC	1.94	1.26	0.558	0.604	0.314	0.836	1.56	0.193	0.359	0.376
GCATAAAGGTAATACAAGGTGAAAGTCCGATTGT	0.839	1.67	0.773	0.759	0.757	1.42	-0.0245	1.99	0.262	1.11
ACAAGCAGGCCAAGTTTGGGTCACTCAAACAAAG	0.823	1.59	-0.817	-0.239	-0.0252	0.706	-0.465	1.56	-0.485	2
GCATATAGGTCATACAAGGTGAAAGTCCGATTGT	6.81	7.41	3.79	2.08	2.85	4.68	0.812	4.41	1.09	4.29
TCTGCTAGGTCAACGATGGTCGGCTAATCTGCTA	4.31	4.05	0.027	-0.0502	0.168	1.22	-0.84	2.02	-1.21	3.97
TCTCGGAGGGCACGAAAGGTCAGAGCTCGACATC	1.78	2.45	-0.111	-0.16	3	5.57	0.576	5.45	0.74	4.79
AGTCAAAGTTCAGGACGAGGTAAGGTAAAGCACG	-0.019	1.69	0.348	-0.0383	2.01	2.5	1.18	2.42	1.06	4.4
AGAACGAGGGCAATGAGTTGATAGCGCGGGTGGC	3.57	2.39	0.0277	-0.898	-0.335	1.62	4.62	-0.0907	-1.01	1.96
GCGACTGGGGCAAAGCAGGTTACCAAAAGGTTGG	4.78	3.6	-0.303	-0.695	-0.131	0.48	-0.452	0.862	-0.773	1.02
GCATTTAGGTAATACAAGGTGAAAGTCCGATTGT	3.13	2.5	1.39	0.568	0.826	0.319	0.3	0.911	0.039	0.715
AGACTGAGGTTATACGTAGATCAGGGAAGAAAGT	0.425	0.435	0.201	0.0103	0.623	1.09	0.133	1.68	0.064	1.46
CGTCCAATGTCAGCAGGTCAGTGAAAGCGACGTG	0.4	0.811	-0.067	-0.189	1.33	0.416	-0.258	1.17	0.0652	2.6
AGAATGAGGTTACCAAAGATGAGGGAAACGCTTG	3.67	3.1	1.29	0.621	0.657	1	0.117	1.79	0.142	2.14
CAAACTCGGTCAAAGGTCAAAGTCGAGCCAACCA	5.71	7.61	1.95	3.41	6.43	6.69	2.5	8.37	3.33	5.43

Sequence	PBM binding z-score [1]	PBM binding z-score [2]	PBM binding z-score [3]	PBM binding z-score [4]	PBM binding z-score [5]	PBM binding z-score [6]	PBM binding z-score [7]	PBM binding z-score [8]	PBM binding z-score [9]	PBM binding z-score [10]
CGTCCAAGGCCAAGGTCAGTGAAAGAGACTCGAA	0.486	0.991	-1.04	-1.54	1.05	1.53	0.261	2.04	0.342	3.58
TGTCAAAGTTCAAATGTAACGTAAGTATCCACAC	0.32	4.15	1.72	2.11	2.82	5.13	4.03	3.93	2.08	5.02
ACTATTAGTTGACTTAGGGCAACCGGTACGACGC	0.0602	0.506	0.963	0.218	0.403	0.35	0.564	0.898	0.577	1.14
CCGACTCGGGCAAGGTTACCATAACGCACAGCCA	0.68	0.196	-0.901	-1.26	-0.121	0.246	-0.0787	0.655	-0.459	1.33
ATCTCTCGGTAAGACTCAGTTCAGTGAAGAACGC	0.0945	0.262	0.647	0.946	1.35	1.2	1.82	0.858	1.21	0.565
TCTCGGAGGACACGAAAGGTCAGGGCTCGACATC	1.91	1.97	0.171	-0.651	2.95	4.44	0.147	4.93	0.454	4.4
CCTAGTGGGTCAAGGTCACACACGCTATAGGTAC	6.82	8.11	2.26	1.37	4.57	4.75	1.48	5.41	2.82	4.87
ATCTCTAGGTAAAGATAGTTCAGTTAATGCAAAT	2.3	1.96	0.842	0.769	1.02	1.26	0.841	0.925	1.28	0.672
CCTACTGGGCCAAGGTCATTGTTCAGTCAAAGCA	3.1	4.53	1.57	-0.159	3.54	3.62	1.49	3.79	-0.126	3.25
CGTCCAAGGTCAGAGAGTTCAGTGAATGCCGAGT	2.97	2.07	-0.209	-1.29	2.85	6.75	14.2	4.08	1.32	4.78
GCTGCTAGGTCACCTGATGGTCAGCTAAAGCTCG	4.7	4.09	0.447	0.446	1.57	1.2	-0.963	2.67	-0.925	3.86
CCAGATAGGTGAGAAGGTAACTCAGCCTCGATTA	2.53	1.72	-0.37	-0.16	1.05	0.0792	0.177	0.307	0.419	0.76
TCTTGTAGATCAACAGGAGGCTAAGAAAGATCGA	1.2	0.746	0.507	0.151	-1.21	-0.24	-0.799	-0.313	-0.265	-0.249
ATCTCTAGGTAGCAAGTTCAGTGAAAGAGAGGAC	0.208	0.604	0.0162	0.501	0.437	1.22	1.35	0.324	0.221	0.981
GATACAGGGTAAAGGCCAGAGTACGCGTATTGAT	1.02	2.64	0.254	-0.000144	0.5	0.017	-0.0145	0.137	-0.111	1.18
ACTAACAGGCCAAGTTTGGGTCACTCAAACAAAG	0.131	0.999	-0.122	0.374	0.38	0.912	-0.269	1.75	-0.388	2.11
ATTACAGGGTCACTAGGCCAGAGTAGGTACGAAT	3.81	5.92	2.92	2.81	2.63	3.43	0.344	4.32	1.19	4.46
CCTACTGGGCCATTCAGAAGTCATTGATCATATG	4.43	3.36	-0.17	-0.487	0.0197	-0.557	-0.689	-0.413	0.126	0.115
CGAACTAGGTCATCCAGGACAGTGACTACATTGA	8.16	8.47	4	0.771	3.18	1.88	1.13	2.32	0.438	3.95
CCTAGTTGGTCAACGTCACACACGCTATAGGTAC	2.03	1.8	0.867	0.424	1.37	0.444	0.536	0.716	1.34	1.21
ACTATGAGTTGACTTAGGGCAACCGATACGACGC	0.0745	0.378	0.38	1.61	0.141	0.608	0.888	1.09	0.486	0.974
AATACAGGATCATCGTAGGCCAGAGTACGCACAG	-0.0409	0.414	0.728	0.381	0.342	0.111	0.257	0.723	0.87	0.16
TCATATAGGTAAACAGATGAAAGTCCGTAAGTTA	3.98	2.76	1.5	0.808	0.603	0.869	0.583	0.622	1.28	0.483
CCTACTAGGTCAATGGTCAGCTAAAGCAGCTCGC	7.63	7.77	2.1	1.05	2.62	1.26	0.377	1.95	0.521	3.89
